Pol kappa inh: blocks human DNA polymerase kappa activity | Potency, µM (doses to about 107 µM), hits mostly inhibitors | 0.53% of 400,000 active | Q9UBT6 | purified Pol kappa, fluorescent DNA synthesis assay, 10 min
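10 nM Pol kappa was preincubated with compounds for 15 min at room temperature. Reaction started with 50 nM (final) substrate. Fluorescence read kinetically at 0 and 10 min.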
POLB inh: blocks human DNA polymerase beta activity | P06746 | Pol beta primer extension/strand displacement, fluorescence kinetic | Potency, µM (series often up to 114 µM), most hits filed as inhibitors | 1.3% of 340,000 active | AID 485314
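Enzyme-only controls used 10 nM Pol beta; buffer lacking enzyme served as negative control. Compound preincubated 15 min, then 50 nM substrate added; 0 and 10 min reads at room temperature.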
POLI inh: blocks human DNA polymerase iota activity; AID 588590; Potency, µM (titrated, usually from 115 µM), actives largely listed as inhibitors; Pol iota fluorescent replication assay, 10 min; 1% of 390,000 active
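Fluorescent replication assay read twice, at 0 min and 10 min after adding 50 nM (final) substrate. Enzyme (10 nM) and compounds were first incubated 15 min at room temperature; enzyme-free buffer wells were negative controls.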
GLS inhibitor: blocks human kidney-isoform glutaminase activity | Potency, µM (highest dose often 45.5 µM), usual class: inhibitors | 0.21% of 410,000 active | GLS enzymatic activity, qHTS titration | O94925
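hKGA in 45 mM KH2PO4 pH 8.2, 0.02% Tween-20 with pin-transferred compounds; 1 mM L-glutamine (stock) plus glutamate oxidase/HRP/Amplex Red coupling added. Fluorescence read initially and after 30 min at RT.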
APEX1 inh: APE1 (human) endonuclease inhibition | P27695 | recombinant APE1, TAMRA/BHQ-2 abasic DNA cleavage fluorescence | Potency, µM (doses to about 65.8 µM), most hits filed as inhibitors | 0.35% of 350,000 active | AID 2517; also: nearly all actives have a fitted effect of over 55% in size
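Kinetic fluorescence read (525 ex/598 em nm, three reads 60 s apart) of AP-site incision; signal = third minus first read. Enzyme 0.75 nM, dual-labelled THF duplex 50 nM, compound preincubation 15 min RT.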
POLH inh: DNA polymerase eta (human) inhibition | recombinant Pol eta, fluorescent DNA replication assay | Potency, µM (titrated, usually from 114 µM), most hits filed as inhibitors | 1.2% of 390,000 active | AID 588591
Target sequence (Q9Y253 whole entry, looked up): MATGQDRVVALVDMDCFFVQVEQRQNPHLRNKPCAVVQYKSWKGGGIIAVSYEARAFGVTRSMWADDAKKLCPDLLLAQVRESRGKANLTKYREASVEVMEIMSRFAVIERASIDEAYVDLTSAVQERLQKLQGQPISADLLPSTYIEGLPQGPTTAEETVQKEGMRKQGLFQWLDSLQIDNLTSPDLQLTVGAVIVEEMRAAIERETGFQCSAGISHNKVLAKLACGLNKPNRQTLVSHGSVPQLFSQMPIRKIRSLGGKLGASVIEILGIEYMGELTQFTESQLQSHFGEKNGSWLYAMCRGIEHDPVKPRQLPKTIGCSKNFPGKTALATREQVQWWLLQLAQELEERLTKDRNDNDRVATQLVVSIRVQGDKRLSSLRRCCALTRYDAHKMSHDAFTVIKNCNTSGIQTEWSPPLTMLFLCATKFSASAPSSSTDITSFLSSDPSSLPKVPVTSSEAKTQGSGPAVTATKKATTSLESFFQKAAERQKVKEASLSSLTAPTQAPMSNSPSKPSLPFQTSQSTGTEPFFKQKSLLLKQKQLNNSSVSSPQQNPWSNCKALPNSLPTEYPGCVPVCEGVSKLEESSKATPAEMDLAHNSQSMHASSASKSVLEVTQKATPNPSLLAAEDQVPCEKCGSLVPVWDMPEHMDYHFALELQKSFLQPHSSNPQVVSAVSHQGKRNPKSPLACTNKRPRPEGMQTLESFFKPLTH
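Fluorescent replication assay: 50 nM final substrate added after a 15 min room-temperature compound preincubation with 10 nM enzyme. Signal taken at 0 min and again at 10 min.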
A number is an active result; n = inactive; u = inconclusive; x = not tested or not shown; [ ] = dose if it differs, or a comment. In the library only some 2.4% were active in any assay of this set; here they are far more common. Calls follow the shape of the dose curve; as a rule, active = well fitted curve in the direction sought with a large enough effect; inconclusive = small, poorly fitted or top-dose-only effect, or another doubt; inactive = no such curve, though single readings can be large; an effect the other way counts as inactive or inconclusive.

SMILES	Pol kappa inh	POLB inh	POLI inh	GLS inhibitor	APEX1 inh	POLH inh
Cc1ccc(C(=O)N/N=C\c2ccc(-c3ccc(Cl)c(Cl)c3)o2)cn1	n	20µM	n	n	n	n
COc1cc(/C=C2\SC(N)=NC2=O)ccc1OCC(=O)Nc1ccc(C)cc1	n	3.5µM	79µM	n	n	u
COc1cc(OC)cc(C(=O)N2CCN(C(=O)COc3ccc4ccccc4c3)CC2)c1	n	n	71µM	n	n	n
Cc1ccc(C)c(-n2c(CCC(=O)O)ccc2-c2ccc(Cl)cc2)c1	n	7.9µM	n	n	x	n
Cc1ccc(S(=O)(=O)N2CCN(C(=O)/C=C/c3ccco3)CC2)cc1	n	20µM	n	n	n	79.4µM
N#C/C(=C(/O)COc1ccccc1)c1nc2ccccc2s1	n	n	n	n	n	n
Cc1cc(C)cc(NC(=O)COc2ccc(C(=S)N3CCOCC3)cc2)c1	n	n	n	n	n	n
CC(C)(C)NC(=O)COc1ccc(S(=O)(=O)N2CCCC2)cc1	n	n	n	n	n	n
O=C(O)CCc1ccc(-c2ccc(Cl)cc2)n1CCC(=O)O	n	n	n	n	n	u
O=C(Nc1nnc(S(=O)(=O)N2CCc3ccccc32)s1)c1ccccc1Cl	n	n	n	n	x	n
O=C(O)COc1c(-c2ccco2)oc2ccccc2c1=O	n	39.8µM	u	n	n	n
COCCn1c(SCC(=O)NCc2ccco2)nc2cccnc21	n	44.7µM	u	u	u	u
C=CC[n+]1cccc2cccc(O)c21	n	x	12.6µM	x	x	x
Cc1ccc(OCC(=O)Nc2ccc(O)c(-c3nc4cc(C)c(C)cc4o3)c2)cc1	n	x	n	x	x	x
O=C(NCc1ccco1)c1ccc(C(F)(F)F)cc1	n	n	n	n	n	n
C[C@@H]1O[C@H](O[C@@H]2\C=C/C=C\C=C/C=C\C[C@H](C)OC(=O)/C=C\[C@H]3O[C@@H]3C[C@H](O)C[C@]3(O)C[C@@H](O)[C@@H](C(=O)O)[C@H](C2)O3)[C@@H](O)[C@H](N)[C@@H]1O (stereo in doubt)	n[19.4 µM]	x	x	n	x	x
O=C(O)CC(CC(=O)O)n1cccc1	n	x	n	n	x	n
O=C(NCc1ccccc1Cl)C1CCN(C(=O)c2ccc(F)cc2)CC1	x	x	x	n	x	n
O=C(CSc1ncnc2ccccc12)NCc1ccco1	n	25.1µM	u	n	n	u
O=C(O)CCc1ccc(-c2ccc(Cl)cc2)n1CC(=O)O	n	u	u	n	n	50µM
O=C(CCCNS(=O)(=O)c1cccs1)N1CCN(c2ccc(F)cc2)CC1	n	n	n	n	n	n
CCc1cc(=O)oc2cc(C)c(CN3CCCCC3)c(O)c12	18µM	8.9µM	7.9µM	n	22µM	14µM
CCCCc1ccc(-c2ccc(Br)cc2O)nc1	n	n	n	n	n	n
COc1cccc(C2C3=C(N=c4s/c(=C\c5ccc(O)cc5)c(=O)n42)c2ccccc2CC3)c1OC (stereo unspecified)	n	n	n	n	n	n
COC(=O)CCC(=O)OC1(C)C(=O)C=C2C=C(C3CC3)N(CCN3CCOCC3)C=C2C1=O (stereo unspecified)	n	n	u	n	n[12.4 µM]	n
SMILES	Pol kappa inh	POLB inh	POLI inh	GLS inhibitor	APEX1 inh	POLH inh
CN(c1ccc(C(=O)NCCSCc2ccco2)cc1)S(C)(=O)=O	n	1µM	n	n	u	n
Cc1cc(C)nc(N/N=C/c2ccccc2OCc2ccccc2)n1	n	n	n	n	n	n
CCc1nnc(NC(=O)CSc2ccc(-c3nc4ccccc4[nH]3)cn2)s1	n	35µM	u	n	n	u
COC(=O)c1ccccc1-c1ccc(/C=N/NC(N)=O)o1	n	n	n	n	n	n
COc1cc(CC(=O)OCC(=O)Nc2ccccc2C#N)cc(OC)c1OC	n	x	n	n	n	n
CCOC(=O)c1c(C)sc(-c2c(-c3cccc(Cl)c3)[nH]c3c2c(=O)n(C)c(=O)n3C)c1O	n	n	79µM	n	x	x
C=CCOC(=O)C(=O)/C=C/c1csc2ccccc12	n	n	u	n	n	n
O=CN/C=C/c1cc(O)ccc1O	44.7µM	u	22.4µM	u	10µM	50.1µM
CCOC(=O)[C@H]1[C@H]2COc3ccc(Br)cc3[C@@H]2N2C(=O)c3cc(Br)ccc3NC(=O)[C@@]12C	n	x	u	n	n	n
O=C(CCCn1c(=O)[nH]c2cc(Cl)ccc2c1=O)NC1CCCCCC1	n	n	n	n	n	n
Cc1cc2c(c(=O)n1-c1ccccc1)C1O[C@](c3ccsc3)(Cc3ccccc31)O2	x	5µM	x	x	n[12.4 µM]	x
O=C(O)C(S)[C@@H](S)C(=O)O (stereo partly specified)	22.4µM	x	x	x	14.1µM	x
CC1CCCN(c2ccc(N)cc2C(N)=O)C1 (stereo unspecified)	n	n	n	7.08µM	n	n
CS[C@@H]1SC[C@H]2C(=O)N(C)C(C(C)C)C(=O)OC[C@@H](NC(=O)c3cnc4ccccc4n3)C(=O)N[C@@H](C)C(=O)N(C)[C@H]1C(=O)N(C)C(C(C)C)C(=O)OC[C@@H](NC(=O)c1cnc3ccccc3n1)C(=O)N[C@@H](C)C(=O)N2C (stereo partly specified)	21µM	x	x	x	u	x
Cc1c(NC(=O)C(C)OC(=O)c2sc3ccccc3c2Cl)c(=O)n(-c2ccccc2)n1C (stereo unspecified)	n	n	n	n	n	n
CN(C)CCn1nnnc1SCC1=C(C(=O)O)N2C(=O)[C@@H](NC(=O)Cc3csc(N)n3)[C@H]2SC1	50µM	x	14µM	n	u	u
O=C(O)CS(=O)(=O)c1ccc(Oc2ccc(S(=O)(=O)CC(=O)O)cc2)cc1	n	n	n	n	n	n
COc1ccccc1N1CCN(C(=O)C(C)CS(=O)(=O)c2ccc3c(c2)NC(=O)CS3)CC1 (stereo unspecified)	n	8.9µM	n	n	n	n
COc1ccc(S(=O)(=O)NCc2cccnc2)cc1NC(=O)c1ccccc1C	n	x	39.8µM	n	x	u
COc1ccccc1C(=O)Nc1c(C(=O)N(C)c2ccccc2)sc2nc(C)cc(C)c12	n	n	15.8µM	n	x	n
O=C(N/N=C/c1cccc(O)c1)c1ccc(NC(=O)C2CCCCC2)cc1	n	32µM	u	n	u	n
O=C(CSc1nc2ccccc2c(=O)n1Cc1ccccc1)NCc1ccco1	n	n	n	n	n	n
CCOC(=O)C1CCN(C(=O)Nc2ccc3nc(-c4ccco4)c(-c4ccco4)nc3c2)CC1	16µM	1.6µM	2.8µM	n	7.9µM	2.8µM
O=C(O)CCC(=O)N1N=C(c2ccco2)CC1c1cccs1 (stereo unspecified)	n	u	n	n	n	n

Bioassay records (PubChem)
